# High-throughput results from PubChem BioAssay.
# RN4220 kill = kills Staphylococcus aureus RN4220 | S. aureus RN4220 growth, OD600, 16 h | 330,000 compounds, 0.33% hits | inhibition, % (no concentration beside the values); in the data active = inhibition above about 85%;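 note: plate controls were untreated cells for no effect and reference antibiotic for full effect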
# ugtP null kill = compounds lethal to S. aureus RN4220 ugtP deletion mutant | OD600 growth, 16 h | growth inhibition, % (test concentration not listed) | AID 1259309 | 330,000 compounds, 0.54% hits; in the data active = growth inhibition above about 68%;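 note: plate controls were untreated wells for no effect and antibiotic for full effect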
# DUSP3 inh = blocks human VHR1 dual specificity phosphatase. recombinant VHR phosphatase, pNPP absorbance. inhibition, % at 13.3 µM. 290,000 compounds, 0.52% hits. AID 1654; in the data active = inhibition above about 50%
# Target sequence (P51452 whole entry, looked up): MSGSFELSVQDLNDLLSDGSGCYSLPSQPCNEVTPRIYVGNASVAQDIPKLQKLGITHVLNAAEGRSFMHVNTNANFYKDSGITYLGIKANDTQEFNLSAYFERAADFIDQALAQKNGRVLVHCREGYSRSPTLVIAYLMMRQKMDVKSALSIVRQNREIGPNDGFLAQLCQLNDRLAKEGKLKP
# SSB-PriA inh = blocks PriA binding to SSB C-terminal tail | AlphaScreen SSBct-PriA binding, biotinylated peptide | 430,000 compounds, 0.6% hits | inhibition, % at 33 µM; in the data active = inhibition mostly above about 37%, no sharp cut-off; inactive = mostly below about 20%;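 note: plate controls were negative control peptide for no effect and reference peptide for full effect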
# Mtb hypoxia rep = Mtb hypoxia fluorescent reporter inhibition. M. tuberculosis hypoxia-regulated fluorescent reporter, fluorescence. fluorescence inhibition, % (concentration not given with the values). 300,000 compounds, 0.1% hits. AID 1159583; in the data active = fluorescence inhibition mostly above about 23%, no sharp cut-off; inactive = mostly below about 17%
# PfHsp40 rescue = restores yeast growth despite PfHsp40 toxicity. S. cerevisiae expressing PfHsp40, growth rescue, ATP luminescence. growth rescue, % at 12.5 µM. 340,000 compounds, 0.68% hits; in the data active = growth rescue above about 28%, passing the limit was not always enough; inconclusive = no clear call, values can overlap the other calls;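 note: yeast W303a lacking pdr1 and pdr3 grown in galactose medium; growth measured after three days at 30 °C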
# * hit, by the source's call; ? = inconclusive; / = not tested or not shown. Compounds with a hit are over-represented: about 1.8% of the library has one in this group of screens.
SMILES,RN4220 kill,ugtP null kill,DUSP3 inh,SSB-PriA inh,Mtb hypoxia rep,PfHsp40 rescue
CCCCOc1ccc(Cc2c(Cl)nc(SC)nc2N2CCOCC2)cc1,-2,92*,-5,-6,8,0
COc1cc(Cl)c(C)cc1NC(=O)CSc1ccc(C)cc1,5,10,8,-97,-2,-1
O=C(NCc1ccccn1)C(=O)NCC1OCCN1S(=O)(=O)c1ccc(F)cc1 (stereo unspecified),3,4,29,0,7,33*
N#Cc1cccnc1N1CCC(CNC(=O)Nc2cccs2)CC1,/,/,/,-5,/,/
CCCn1c2ccccc2c2cn[nH]c(=O)c21,7,13,59*,-6,10,2
CCn1c(=O)cc(SCC(=O)NCc2cccnc2)c2ccccc21,1,3,19,-9,5,0
O=C(Cc1ccc(F)cc1)Nc1nc(-c2ccc3c(c2)OCCO3)cs1,/,/,/,2,/,/
O=c1ccc(N=Nc2ccccc2)ccc1O,0,11,14,4,13,102*
COc1ccc(S(=O)(=O)N2CCCC2CNC(=O)c2c(F)cccc2F)cc1 (stereo unspecified),/,/,/,-14,/,/
COc1ccc(-c2cc3ncc(C(C)=O)c(C)n3n2)cc1,2,3,22,-19,-2,53*
Oc1ccccc1N=Cc1ccc[nH]1,12,-1,8,0,81*,55*
Brc1ccc(OCc2ccccc2)c(CNCc2ccncc2)c1,6,-3,-11,-5,13,122*
CC(C)(C)c1ccc(OCc2ccc(C(=O)Nc3cccnc3)o2)cc1,-8,5,15,2,2,37*
C=C1c2cccc(O)c2C(=O)C2C(=O)[C@]3(O)C(=O)C(C(N)=O)C(=O)C(N(C)C)C3C(O)C12 (stereo partly specified),100*,89,/,/,/,/
CC(C)=NNC(=S)NC(C)(C)C,/,/,/,43*,/,/
Cn1c(Cc2cccs2)nnc1SCc1nc2ccccc2[nH]1,-15,-11,53*,-5,15,-1
O=C(NCCc1nc2ccccc2[nH]1)c1cccc(Br)c1,-6,-12,23,-8,-10,-1
O=C1c2ccncc2C(=O)N1CN1CCOCC1,/,/,/,-3,/,/
COc1ccc(-c2csc(Nc3ccccc3)n2)cc1,-10,14,30,8,5,57*
CCOc1ccccc1NC(=O)c1ccc2c(c1)C(=O)N(CC)C2=O,1,7,40,100*,-2,2
O=C(C1CCN(c2ncnc3c2nc2n3CCCCC2)CC1)N1CCCCC1,-1,2,52*,12,5,-1
CCOC(=O)c1sc2nc(-c3ccccc3)cc(-c3ccccc3)c2c1N=Cc1cc(I)cc(I)c1O,/,/,/,-2,/,/
CC(=O)c1ccc(OC[C@H](O)CSc2ccccn2)cc1,/,/,/,-4,/,/
COCCN(Cc1ccco1)C(=O)C1CCCN(c2ncnc3c2nc2n3CCCCC2)C1 (stereo unspecified),4,4,52*,8,1,0
Cc1ccc(SCCNS(=O)(=O)c2ccc3c(c2)OCCO3)cc1,4,17,31,-8,-6,4
SMILES,RN4220 kill,ugtP null kill,DUSP3 inh,SSB-PriA inh,Mtb hypoxia rep,PfHsp40 rescue
COc1cc(-c2ccc(NC(=O)C3CC3)c(OC)c2)ccc1NC(=O)C1CC1,/,/,/,13,/,/
CC(C)NC(=O)COc1ccccc1Br,/,/,/,4,/,/
CCOC(=O)CC(=O)CSc1nc2sc(C)cc2c(=O)n1C,/,/,/,1,/,/
CCN(c1ccccc1)S(=O)(=O)c1ccc(C(=O)Nc2nnc(COC)o2)cc1,16,-10,3,5,/,1
COc1ccccc1/C=C1\S/C(=N/NC(=O)c2cccc(Br)c2)NC1=O,68,58,27,/,-82,142*
O=C(Nc1ccccc1Cl)C(Cl)=C(Cl)S(=O)c1ccccc1 (stereo unspecified),101*,100*,/,/,/,/
O=c1[nH]c(CN2CCN(S(=O)(=O)/C=C/c3ccccc3)CC2)nc2cc(Cl)ccc12,1,3,-8,0,-1,97*
CCN(CC)C(=O)CSC(Nc1ccc(F)cc1)=C(C#N)C#N,6,4,13,4,-1,1
O=[N+]([O-])c1cccc(CNc2ccc3c(c2)CCC3)c1,2,-4,21,69*,11,1
CS(=O)(=O)c1ccc2nc(NC(=O)c3ccccc3NS(=O)(=O)c3ccccc3)sc2c1,/,/,/,-26,/,/
